Screening results from PubChem.
Most compounds without a hit are left out; they make up all but 1.8% or so of the library.
Mot1-301 SUMO – blocks SUMOylation pathway, rescuing yeast Mot1-301 growth | S. cerevisiae Mot1-301 growth rescue, ATP luminescence, 38.5C; percent above DMSO median, 100 means doubled | AID 2716 | growth rescue, % at 18.8 µM | actives 1% (n = 320,000);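 active = every valid replicate shows activation above 250% relative to neutral control wells; inactive = the rest, any valid replicate at or below 250%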
AI-2 QS mod – modulators of Vibrio harveyi AI-2 quorum sensing system; activity change, % at 7.5 µM; actives 0.4% (n = 300,000); AID 2094; Vibrio harveyi JMH597 AI-2 luminescence/OD600 ratio, 9 h; stronger effect = lower value; strain lacks LuxN and CqsS sensors; 0 = neutral-control median; in the data active = activity change below about -75%, passing the limit was not always enough; inconclusive = no clear call, values can overlap the other calls;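 also: luminescence divided by OD600 gain over 9 h not by final OD600 alone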
ARNT TACC3 PPI – ARNT/TACC3 interaction disruption; actives 0.66% (n = 390,000); AlphaScreen His-ARNT PAS-B/GST-TACC3 binding, luminescence; TACC3 fragment carries E629A point mutation; inhibition, % at 9.99 µM; Q9Y6A5;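 active = mean inhibition of replicates at least 50% and at least half of replicates each reaching 50%; inconclusive = half or more replicates reach 50% but mean below 50%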
aDG glyco act – increases alpha dystroglycan glycosylation. activation, % at 10 µM. Pro5-aDG cells, alpha-DG glycosylation AlphaScreen (IIH6); 0% Pro5, 100% B10-LARGE cell signal. actives 0.22% (n = 360,000);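 active = activation of at least 8% versus controls, or a plate z-score of at least 8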;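 also: Pro5 are CHO cells carrying HIG-tagged alpha-DG that lacks glycosylation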
A1 inh – inhibitors of the anti-apoptotic protein A1, read as caspase activation; MEF A1-2A-BIM cells, Caspase-Glo 3/7 luminescence, 3 h; percent of clofoctol response, vehicle zero; caspase activation, % (test concentration not listed); actives 0.066% (n = 330,000);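 active = over half of replicate activation scores above 10%, or exactly half above 10 with the replicate mean above 10; inconclusive = replicate mean below 10 yet half the replicates above 10; inactive = over half of replicates below 10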
JMH597 growth – retest Vibrio harveyi JMH597 growth inhibition; shares compounds with AI-2 QS mod; OD600 absorbance, 9 h; lacks LuxN and CqsS sensors; growth inhibition, % at 7.5 µM; actives 1% (n = 750); AID 2726;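 active = every replicate shows growth inhibition above 50%; inconclusive = at least half, but not all, replicates pass that cutoff; inactive = fewer than half of replicates pass it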
BB721 const-QS lum – retest counter-screen: luminescence loss in constitutive-on quorum sensing strain BB721; shares compounds with AI-2 QS mod; Vibrio harveyi BB721 luminescence, 9 h; inhibition, % at 7.5 µM; actives 95% (n = 750); AID 2727;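 active = inhibition above about 80% in every replicate, not just on average, limit read from the data; inconclusive = at least half of replicates past the limit, but not all; inactive = fewer than half of replicates past the limit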
BB721 growth rt – retest: inhibitors of Vibrio harveyi BB721 growth; shares compounds with AI-2 QS mod; OD600 absorbance, 9 h; growth inhibition, % at 7.5 µM; actives 3% (n = 750); AID 2728;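 active = every replicate shows growth inhibition above 50%; inconclusive = at least half but not all replicates above 50% inhibition; inactive = under half of replicates above 50% inhibition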
AI-2 QS JMH597 – Vibrio harveyi AI-2 signaling luminescence modulation – JMH597 strain, confirmation; inhibition, % at 7.5 µM; shares compounds with AI-2 QS mod; AID 2736; Vibrio harveyi JMH597 AI-2 quorum sensing luminescence, 9 h; luxN and CqsS knockout, AI-2 only; actives 97% (n = 750);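 active = every replicate shows more than 75% inhibition of signal versus neutral control wells; inconclusive = half to three quarters of replicates exceed 75% inhibition; inactive = fewer than half of replicates exceed 75% inhibition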
Of the large screens only hits and unclear results are named; the others gave an inactive call (follow-up assays come after a bar, where shown).

O=C(Nc1cnn(Cc2ccc(Cl)cc2)c1)c1cnccn1	AI-2 QS mod -96 | JMH597 growth inactive | BB721 const-QS lum 99 | BB721 growth rt inactive | AI-2 QS JMH597 99
CCC(=O)NC(c1ccc(C)cc1)c1cc(Cl)c2cccnc2c1O (stereo unspecified)	none (no result: AI-2 QS mod)
CCOC(=O)c1c(C)oc2c1c(C=NCC1CCCO1)c(O)c1ccccc12 (stereo unspecified)	none (no result: Mot1-301 SUMO, A1 inh)
Cc1ccc(-c2cnc3c(c2)C(=O)N([C@@H](C)CO)C[C@@H](C)[C@@H](CN(C)C)O3)cc1	none (no result: Mot1-301 SUMO, AI-2 QS mod, aDG glyco act, A1 inh)
O=C(Nc1ccc2c(c1)[C@@H]1C[C@@H](CC(=O)N3CCc4ccccc4C3)O[C@H](CO)[C@@H]1O2)c1ccc2c(c1)OCO2	none (no result: Mot1-301 SUMO, AI-2 QS mod, aDG glyco act, A1 inh)
COc1ccc(CN2CC(=O)N(c3ccc(C)cc3C)C2=S)cc1OC	none
CCCc1ccc(S(=O)(=O)N(C)S(=O)(=O)c2ccc(F)cc2)cc1	AI-2 QS mod inconclusive | JMH597 growth inactive | BB721 const-QS lum inactive | BB721 growth rt inactive | AI-2 QS JMH597 99
O=C1NCCCC1C(=O)N/N=C/c1cccc(Cl)c1 (stereo unspecified)	AI-2 QS mod -79 | JMH597 growth inactive | BB721 const-QS lum 89 | BB721 growth rt inactive | AI-2 QS JMH597 93
O=C(Nc1cc(Cl)ccc1N1CCOCC1)c1cccnc1	none
CCOC(=O)C1CCCN(S(=O)(=O)c2cccs2)C1 (stereo unspecified)	AI-2 QS mod inconclusive | JMH597 growth inactive | BB721 const-QS lum 99 | BB721 growth rt inactive | AI-2 QS JMH597 100
Cc1ccc(C)c(S(=O)(=O)NCCCn2ccnc2)c1	none
CO[C@@H]1CN(C)C(=O)c2cc(NC(=O)c3ccccc3)ccc2OC[C@@H](C)N(CC2CC2)C[C@@H]1C	none (no result: Mot1-301 SUMO, AI-2 QS mod, aDG glyco act, A1 inh)
Cc1cc(N2CCOCC2)n2cc(-c3ccccc3)nc2n1	none
Cc1cccc(OCc2ccccc2)n1	none (no result: Mot1-301 SUMO, AI-2 QS mod, A1 inh)
Cn1c(C(=O)NCCc2c[nH]c3ccccc23)cc2sccc21	AI-2 QS mod inconclusive | JMH597 growth inactive | BB721 const-QS lum 93 | BB721 growth rt inactive | AI-2 QS JMH597 94
O=C(Cn1cnc2ccccc2c1=O)Nc1ccc(S(=O)(=O)N2CCCC2)cc1	AI-2 QS mod -97 | JMH597 growth inactive | BB721 const-QS lum 100 | BB721 growth rt inactive | AI-2 QS JMH597 100
CCOC(=O)c1cc2sc(C)cc2n1CC(=O)Nc1cccc(C)c1C	none
Cc1ccc(-c2cc(C(=O)N/N=C/c3ccc([N+](=O)[O-])o3)c3ccccc3n2)o1	none
O=C(c1cc2cc(Cl)ccc2[nH]1)N1CCN(Cc2ccc3c(c2)OCO3)CC1	AI-2 QS mod -94 | JMH597 growth inactive | BB721 const-QS lum 98 | BB721 growth rt inactive | AI-2 QS JMH597 99
O=C1CN(C(=S)Nc2ccc(OC(F)F)cc2)CCN1	none
Cc1ccc(C(=O)NCc2ccc3c(c2)CCO3)cc1C	none (no result: ARNT TACC3 PPI)
C=CCn1c(COc2ccc(Cl)cc2)nnc1SCC(=O)N/N=C/c1cccc(O)c1	none
O=C(Cc1ccsc1)Nc1ccc(S(=O)(=O)C(F)F)cc1	AI-2 QS mod -87 | JMH597 growth inactive | BB721 const-QS lum 97 | BB721 growth rt inactive | AI-2 QS JMH597 100
CC(=O)N1CCN(S(=O)(=O)c2ccc(C)cc2)C1C(C)C (stereo unspecified)	none
O=C(NCCOc1ccccc1)c1cc2ccccc2o1	AI-2 QS mod -81.7 (no result: ARNT TACC3 PPI) | JMH597 growth inactive | BB721 const-QS lum 87.2 | BB721 growth rt inactive | AI-2 QS JMH597 91.9
Cc1sc2ncnc(Sc3nnnn3-c3ccccc3)c2c1C	none
O=CN(/C=C1\Sc2ccccc2C1=O)Cc1ccccc1	AI-2 QS mod -90 | JMH597 growth inactive | BB721 const-QS lum 96 | BB721 growth rt inactive | AI-2 QS JMH597 97
Brc1ccc(-c2csc(N3CCc4ccccc4C3)n2)cc1	none
Cc1ccc(/C=N/Nc2ccc(C(=O)O)cc2)o1	AI-2 QS mod -91 (no result: ARNT TACC3 PPI) | JMH597 growth inactive | BB721 const-QS lum 97 | BB721 growth rt inactive | AI-2 QS JMH597 98
CC1(c2ccc3c(c2)OCO3)NC(=O)N(CC(=O)NCCC2=CCCCC2)C1=O (stereo unspecified)	AI-2 QS mod -87 | JMH597 growth inactive | BB721 const-QS lum 90 | BB721 growth rt inactive | AI-2 QS JMH597 95
Cc1cccc(-c2nnc(SCc3ccccc3)o2)c1	AI-2 QS mod -89 (no result: Mot1-301 SUMO) | JMH597 growth inactive | BB721 const-QS lum 96 | BB721 growth rt inconclusive | AI-2 QS JMH597 97
COCC(=O)N1[C@@H]2c3ccc(-c4ccncc4)c(=O)n3C[C@@H]2[C@@H](CO)[C@@H]1C(=O)Nc1ccccc1	none (no result: Mot1-301 SUMO, AI-2 QS mod, aDG glyco act, A1 inh)
O=C(NCc1ccccc1)C1CCCC1	none (no result: ARNT TACC3 PPI, aDG glyco act)
CCCOc1ccc(N2C(=O)CC(SCCN)C2=O)cc1 (stereo unspecified)	AI-2 QS mod -87 | JMH597 growth inactive | BB721 const-QS lum 95 | BB721 growth rt inactive | AI-2 QS JMH597 96
CCc1ccc(CN(C)C(=O)c2cc(COc3cccc(C(F)(F)F)c3)on2)nc1	AI-2 QS mod -83 | JMH597 growth inconclusive | BB721 const-QS lum 92 | BB721 growth rt inconclusive | AI-2 QS JMH597 95
Cc1cccc(OC(=O)NCCOC(=O)N(O)c2ccc(Cl)cc2)c1	none
O=C(c1cc2cc(F)ccc2[nH]1)N1CCN(C(=O)c2ccco2)CC1	AI-2 QS mod -84 | JMH597 growth inactive | BB721 const-QS lum 85 | BB721 growth rt inactive | AI-2 QS JMH597 91
O=C(Cn1nnc2ccccc2c1=O)Nc1ccc2c(c1)CCC2	AI-2 QS mod -93.9 | JMH597 growth inactive | BB721 const-QS lum 99.4 | BB721 growth rt inactive | AI-2 QS JMH597 99.5
Cc1ccc(Cn2ncn(-c3ccccc3)c2=O)cc1	AI-2 QS mod inconclusive (no result: Mot1-301 SUMO) | JMH597 growth inactive | BB721 const-QS lum 95 | BB721 growth rt inactive | AI-2 QS JMH597 97
O=S1(=O)C=C(Oc2ccc3ccccc3c2)c2ccccc21	AI-2 QS mod -83 | JMH597 growth inactive | BB721 const-QS lum 95 | BB721 growth rt inactive | AI-2 QS JMH597 96
COC(=O)/C=C/C(=O)Nc1ccc(O)c(Cl)c1	AI-2 QS mod -93 | JMH597 growth inactive | BB721 const-QS lum 96 | BB721 growth rt inactive | AI-2 QS JMH597 95
O=C(C#Cc1ccccc1)NCc1ccccc1F	AI-2 QS mod -85 | JMH597 growth inactive | BB721 const-QS lum 94 | BB721 growth rt inactive | AI-2 QS JMH597 95
Cc1nc2ccccc2c2c(N)c3ccccc3n12	none
